Screens (PubChem BioAssay)
Sampled rows, rich in hits. Any-hit rate of the full collection: about 6.1%.
D3 ag: activates the human D3 dopamine receptor. P35462. D3R DiscoveRx beta-arrestin cells, luminescence, 90 min. max activation, %. 410,000 tested, 0.58% active. AID 652048; in the data active = max activation above about 30%; also: 0% is about no effect
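Agonist-mode cell screen: cells plated at 1500/well and incubated overnight at 37 °C, then exposed to library compounds for 90 min at 37 °C. Detection reagent was added for 30–60 min at room temperature, and luminescence was read.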
D1 antag: human D1 dopamine receptor antagonism | P21728 | HEK293 TREx D1 cells, calcium flux, dopamine EC80; active compounds read low | activity change, negative = inhibition, % at 10 µM | 360,000 tested, 3.2% active | AID 504652; in the data active = activity change below about -30%; also: % is scaled to controls: 0 for no effect and ±100 for the full control effect
Target sequence (P21728 whole entry, looked up): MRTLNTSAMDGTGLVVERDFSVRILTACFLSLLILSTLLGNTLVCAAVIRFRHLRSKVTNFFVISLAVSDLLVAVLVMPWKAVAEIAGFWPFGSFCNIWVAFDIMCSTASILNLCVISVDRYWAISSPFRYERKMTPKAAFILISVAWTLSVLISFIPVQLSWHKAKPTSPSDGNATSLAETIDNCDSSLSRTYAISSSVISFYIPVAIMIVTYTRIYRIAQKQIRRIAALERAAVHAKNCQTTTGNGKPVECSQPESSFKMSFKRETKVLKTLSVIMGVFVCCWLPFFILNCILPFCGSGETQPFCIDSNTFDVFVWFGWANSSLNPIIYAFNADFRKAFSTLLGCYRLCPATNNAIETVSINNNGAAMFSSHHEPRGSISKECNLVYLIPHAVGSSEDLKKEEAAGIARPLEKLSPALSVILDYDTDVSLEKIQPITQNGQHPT
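Antagonism measured as reduced calcium response to an EC80 dopamine addition following 180 s compound pre-read; cells were inducible HEK293 Trex D1 plated overnight at 30 C, read kinetically at 1 cycle/sec.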
D1 PAM: human D1 dopamine receptor positive modulation. P21728. HEK293 TREx D1 cells, calcium flux, dopamine EC20 potentiation. potentiation, % at 10 µM. 360,000 tested, 0.036% active; in the data active = potentiation above about 30%; also: 0% is about no effect
D3 antag: D3 dopamine receptor (human) antagonism. max response, negative = inhibition, %. AID 652054. P35462. D3R cells, DiscoveRx beta-arrestin luminescence, antagonist mode; active compounds read low. 360,000 tested, 2.5% active; in the data active = max response below about -50%; also: % is scaled to controls: 0 for no effect and ±100 for the full control effect
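Cells expressing the human receptor were seeded at 1500 cells/well, incubated overnight at 37 degrees C in 5% CO2, then exposed to library compounds with dopamine controls for 90 minutes at 37 degrees C before luminescent detection.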
D1 ag: agonists of human D1 dopamine receptor | 360,000 tested, 1% active | HEK293 T-REx D1 cells, calcium flux, agonist mode | AID 504660 | P21728 | activation, % at 2 µM; in the data active = activation above about 30%; also: 0% is about no effect
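Inducible HEK293 T-REx D1 cells, force-coupled to calcium signalling, were plated at 4000 cells/well with tetracycline and held overnight at 30 C. After no-wash calcium dye loading, compound-evoked calcium rise over 180 s flagged agonists.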
An asterisk follows results filed as active; ? = inconclusive; nt = not tested or not shown; ! = not confirmed by another sample.

SMILES	D3 ag	D1 antag	D1 PAM	D3 antag	D1 ag
CC1(C(=O)NS(=O)(=O)c2cccc(Cl)c2)CCN1C(=O)CC1CCCCC1 (centres undefined)	-11	nt	nt	0	nt
COc1ccc(C)cc1NC(=O)NCc1ccc2c(c1)CCN2C(=O)c1ccccc1	-29	-2	-4	nt	0
Cc1cc(C(=O)N2CCCC(Nc3ccccc3)C2)c2ccc(F)cc2n1 (centres undefined)	-1	-33*	-23	9	1
Cc1ccc(C)c(N2CCN(C(=O)c3ccc4c(=O)n(CCc5ccccc5)c(=O)[nH]c4c3)CC2)c1	3	-30*	4	nt	-1
CCN(C(=O)c1cccs1)c1nc(-c2ccc(OC)cc2)cs1	15	12	3	15	6
CC(C)CC1Nc2ncnc(N3CCN(c4ccccn4)CC3)c2N(Cc2ccc(Br)cc2)C1=O (centres undefined)	-45	2	-1	-99*!	3
CNCCC=C1c2ccccc2CCc2ccccc21	-84	-79*	-5	-91*	21
CCOC(=O)CSc1nnc(CNc2cccc(Cl)c2)n1-c1ccccc1	1	-16	1	-8	17
COc1cccc(C(C)(O)c2nc(-c3ccc(S(C)(=O)=O)cc3)cs2)c1 (centres undefined)	80*	nt	nt	-13	nt
CCCCCNC(=O)c1c[nH]c2ccc(S(=O)(=O)N3CCC(C)CC3)cc2c1=O	-13	-2	0	nt	-4
COc1ccc(Cc2nnc(Nc3ccc(C)cc3C)[nH]c2=O)cc1	-2	7	-3	-61*	4
CC1COCC(C)N1C1=C(Cl)C(=O)c2ccccc2C1=O (centres undefined)	-9	nt	nt	-58*	nt
Cc1cccc(NC(=O)/C(C#N)=C/c2ccc(C)o2)c1	8	-1	-1	nt	-3
COC(=O)C1=C(N)c2c(F)cccc2C1(C#N)c1ccccc1 (centres undefined)	2	-32*	-5	21	0
CCCc1nc2c(s1)CCc1onc(-c3cccc([N+](=O)[O-])c3)c1-2	34*	4	-3	49	5
Cc1ccccc1C(=O)Nc1ccnn1C1CCN(Cc2cnn(C)c2)CC1	-4	13	1	6	7
C/C(CC(=O)NC1CCCCC1)=N\NC(=O)COc1ccc(C)cc1Br	-4	-16	0	-22	5
O=C(O)c1ccc(S(=O)(=O)NC2CCCCC2)cc1	0	12	3	-59*	0
CCc1ccc(C(=O)CC2(O)C(=O)N(CCc3ccccc3)c3ccc(Cl)cc32)cc1 (centres undefined)	1	-3	-1	nt	13
O=[N+]([O-])c1ccc2nc(Cl)nc(-c3ccccc3)c2c1	-1	-34*	-1	-56*	1
O=C(O)c1ccc2c3c(cccc13)C(=O)N(c1ccccc1)C2=O	12	-4	-1	-10	7
CCOC(=O)/C=C1/SCC(=O)N1CC(=O)c1ccc[nH]1	3	nt	nt	13	nt
O=C(CCCN1C(=O)NC2(CCCC2)C1=O)Nc1ccc(Cl)c(S(=O)(=O)N2CCOCC2)c1	9	-3	-2	5	1
C=CCN1C=C/C(=C\C=C(C#N)C#N)c2ccccc21	-19	-26	-3	?	7
C#CC1(O)CC[C@H]2[C@@H]3CCC4=CCCC[C@@H]4[C@H]3CC[C@@]21C (some centres undefined)	5	nt	nt	nt	nt
SMILES	D3 ag	D1 antag	D1 PAM	D3 antag	D1 ag
CCNC(=O)C1(C)CCCN(Cc2ccc(-c3ccccc3)o2)C1 (centres undefined)	-18	nt	nt	?	nt
O=C(Cn1[nH]c(=O)c2ccccc2c1=O)NC1CCCCCC1	0	-1	0	4	0
COc1ccc(N2CCN(S(=O)(=O)c3ccc4c(c3)NC(=O)C(C)S4)CC2)cc1 (centres undefined)	19	-38*	2	10	14
O=[N+]([O-])c1ccc2nc(-c3ccc(Cl)cc3)[nH]c2c1	-1	-49*	-4	15	27
Clc1ccc(OCCNCCc2ccccc2)cc1	11	-18	-10	-59*	25
NC(=O)c1ccc(SCC(=O)OCC(=O)N2CCCC2=O)c([N+](=O)[O-])c1	-3	-43*	-1	-1	1
CCOC(=O)[C@]12CCCC=C1N(Cc1ccc(Cl)cc1Cl)C(=O)[C@H](CC(=O)NCC13CC4CC(CC(C4)C1)C3)C2	-12	nt	nt	-4	nt
CC1(C)N([O-])C2=C(c3ccccc3C2=O)[N+](=O)C1(C)C	1	-32*	-2	-5	2
CCc1nnc(NC(=O)CSc2nccn2Cc2ccccc2)s1	-2	-7	1	nt	8
COC(=O)CC1Oc2ccc(F)cc2-n2cc(-c3ccc(Cl)cc3)nc21 (centres undefined)	-16	-9	-2	nt	1
COc1ccc(CNC(=S)Nc2ccc(Br)cc2)cc1	4	-5	-7	4	37*
O=C(c1cccc(Cl)c1)N1CCN(CCCc2ccccc2)CC1	33*	-2	-7	-18	2
Cc1ccc(S(=O)(=O)N2CCN(C)CC2)cc1[N+](=O)[O-]	3	2	-8	23	1
CCOc1ccccc1NC(=O)C(OC(=O)C1CC1)c1ccccc1 (centres undefined)	12	-18	-2	27	30*
CCc1c(C)nc2nncn2c1Nc1ccc(C)c(F)c1	4	-3	-2	nt	-1
CC(C)CCNC(=O)C1CCN(c2nc3ccc(Cl)cc3[nH]2)CC1	2	8	-1	nt	0
COCCNC(=O)c1cc(OC)c(OC)cc1[N+](=O)[O-]	-1	3	-3	3	0
COc1ccc(C(=O)NCC(c2ccc(N(C)C)cc2)N2CCCC2)cc1 (centres undefined)	-18	-5	0	nt	4
c1ccc(N2CCN(c3cnccn3)CC2)nc1	-1	-41*	4	4	-1
Cc1cc(C)cc(OC(=O)CCN2C(=O)C3C4C=CC(C5CC45)C3C2=O)c1 (centres undefined)	3	4	0	15	0
COc1ccc(-n2cnnc2SCC(=O)Nc2cc(C(C)(C)C)nn2-c2ccccc2)cc1	10	7	-3	-56*	-1
COc1ccccc1N1CCN(C2CCCN(C(=O)c3cccc(-c4ccco4)c3)C2)CC1 (centres undefined)	-13	-9	-7	-66*	3
